What was measured:
Assay in all cases: DAPPL (digital affinity profiling via proximity ligation, sequencing); 10 mM Tris-HCl pH 7.5, 50 mM NaCl, 1 mM DTT, 4% glycerol, room temperature, 30 min; GST-TFs on glutathione beads, 16-mer random dsDNA library, 0.1% formaldehyde crosslink after washing; high values mean tight binding
FLI1 = molecular target: T1, FLI1 (Homo sapiens, UniProt Q01543 1-452); settings: protein: recombinant; tags: N-terminal GST; dsDNA, one strand shown
T1 sequence: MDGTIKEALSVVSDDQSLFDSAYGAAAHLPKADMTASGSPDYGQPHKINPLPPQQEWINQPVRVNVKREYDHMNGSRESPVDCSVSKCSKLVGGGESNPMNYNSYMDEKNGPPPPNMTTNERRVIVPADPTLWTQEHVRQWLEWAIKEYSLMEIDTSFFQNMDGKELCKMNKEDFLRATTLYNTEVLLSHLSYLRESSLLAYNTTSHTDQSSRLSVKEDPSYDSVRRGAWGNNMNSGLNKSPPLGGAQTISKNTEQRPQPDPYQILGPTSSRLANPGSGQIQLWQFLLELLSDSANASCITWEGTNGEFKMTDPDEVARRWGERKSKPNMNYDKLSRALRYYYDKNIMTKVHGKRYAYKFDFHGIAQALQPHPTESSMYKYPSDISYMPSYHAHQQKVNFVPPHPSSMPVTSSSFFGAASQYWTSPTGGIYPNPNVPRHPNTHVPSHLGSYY
Summary of the method: (§1)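 Beads coated with glutathione captured GST-fused human transcription factors that had been expressed in yeast, and the factors were then given DNA barcodes and pooled with a tag-only sample. The pools were incubated with 200 nmole of a random double-stranded 16-mer DNA library in Tris/NaCl/DTT/glycerol buffer for 30 min at room temperature, washed, crosslinked with 0.1% formaldehyde and proximity-ligated with BsaI/T4 ligase at 37 °C for 1 h. PCR amplification and Illumina NextSeq500 sequencing came last. Binding signal is each hexamer's read frequency for a factor divided by its frequency for the tag-only sample.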

ELK1 = molecular target: T2, ELK1 (Homo sapiens, UniProt P19419 1-428); settings: protein: recombinant; tags: N-terminal GST; dsDNA, one strand shown
T2 sequence: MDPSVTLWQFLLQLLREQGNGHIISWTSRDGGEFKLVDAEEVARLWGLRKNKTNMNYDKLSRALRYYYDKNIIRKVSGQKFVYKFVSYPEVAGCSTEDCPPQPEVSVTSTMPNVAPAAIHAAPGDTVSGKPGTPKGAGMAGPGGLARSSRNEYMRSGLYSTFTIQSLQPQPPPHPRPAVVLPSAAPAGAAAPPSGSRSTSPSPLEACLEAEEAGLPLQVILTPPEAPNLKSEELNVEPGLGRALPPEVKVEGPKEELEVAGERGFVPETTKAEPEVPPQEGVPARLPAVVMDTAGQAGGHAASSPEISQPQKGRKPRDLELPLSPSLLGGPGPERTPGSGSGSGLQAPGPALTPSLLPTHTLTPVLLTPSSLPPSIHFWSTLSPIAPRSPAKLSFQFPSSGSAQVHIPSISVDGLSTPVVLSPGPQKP
Summary of the method: as §1

GABPA = molecular target: T3, GABPA (Homo sapiens, UniProt Q06546 1-454); settings: protein: recombinant; tags: N-terminal GST; dsDNA, one strand shown
T3 sequence: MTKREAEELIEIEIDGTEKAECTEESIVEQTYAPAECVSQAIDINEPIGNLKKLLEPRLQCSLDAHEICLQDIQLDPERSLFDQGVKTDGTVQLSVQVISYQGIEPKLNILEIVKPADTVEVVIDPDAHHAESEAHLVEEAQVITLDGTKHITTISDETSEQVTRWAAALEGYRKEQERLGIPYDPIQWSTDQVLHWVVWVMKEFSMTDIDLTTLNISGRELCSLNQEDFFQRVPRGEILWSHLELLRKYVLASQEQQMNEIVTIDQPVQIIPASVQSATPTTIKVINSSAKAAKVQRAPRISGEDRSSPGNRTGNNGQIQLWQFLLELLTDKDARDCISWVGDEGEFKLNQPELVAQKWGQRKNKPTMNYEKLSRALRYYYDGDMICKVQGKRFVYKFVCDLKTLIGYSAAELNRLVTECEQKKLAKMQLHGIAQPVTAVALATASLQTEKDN
Summary of the method: as §1

ERG = molecular target: T4, ERG (Homo sapiens, UniProt P11308 1-479); settings: protein: recombinant; tags: N-terminal GST; dsDNA, one strand shown
T4 sequence: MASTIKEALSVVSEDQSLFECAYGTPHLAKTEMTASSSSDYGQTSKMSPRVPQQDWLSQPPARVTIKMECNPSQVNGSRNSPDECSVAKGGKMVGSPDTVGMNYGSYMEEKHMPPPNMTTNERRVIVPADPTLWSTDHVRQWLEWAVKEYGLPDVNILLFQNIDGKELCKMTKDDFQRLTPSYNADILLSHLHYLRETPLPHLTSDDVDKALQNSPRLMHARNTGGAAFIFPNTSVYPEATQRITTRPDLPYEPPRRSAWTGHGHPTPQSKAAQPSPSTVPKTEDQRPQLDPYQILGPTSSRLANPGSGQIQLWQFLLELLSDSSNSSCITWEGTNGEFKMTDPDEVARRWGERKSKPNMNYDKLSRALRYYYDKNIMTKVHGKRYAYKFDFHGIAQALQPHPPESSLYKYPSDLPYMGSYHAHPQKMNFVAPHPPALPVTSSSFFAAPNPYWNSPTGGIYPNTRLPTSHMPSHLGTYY
Summary of the method: as §1

ELF1 = ELF1 (Homo sapiens, UniProt P32519 1-619); settings: protein: recombinant; tags: N-terminal GST; dsDNA, one strand shown
Chain of ELF1 (P32519 whole entry): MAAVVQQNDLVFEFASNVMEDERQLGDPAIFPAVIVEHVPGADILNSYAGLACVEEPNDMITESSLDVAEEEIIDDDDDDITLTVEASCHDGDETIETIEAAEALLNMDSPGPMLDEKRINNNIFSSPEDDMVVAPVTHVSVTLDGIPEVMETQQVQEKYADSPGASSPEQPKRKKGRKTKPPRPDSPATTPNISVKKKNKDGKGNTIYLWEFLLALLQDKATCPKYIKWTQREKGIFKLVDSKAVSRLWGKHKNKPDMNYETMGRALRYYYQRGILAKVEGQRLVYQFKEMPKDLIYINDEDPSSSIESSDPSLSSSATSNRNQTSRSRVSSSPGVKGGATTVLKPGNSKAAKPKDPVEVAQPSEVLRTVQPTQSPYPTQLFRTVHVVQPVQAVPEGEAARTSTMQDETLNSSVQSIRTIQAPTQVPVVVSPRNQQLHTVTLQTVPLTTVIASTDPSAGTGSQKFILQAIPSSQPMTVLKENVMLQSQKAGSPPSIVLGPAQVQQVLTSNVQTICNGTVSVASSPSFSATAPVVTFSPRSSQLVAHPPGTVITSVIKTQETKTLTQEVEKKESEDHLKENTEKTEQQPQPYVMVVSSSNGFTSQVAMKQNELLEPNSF
Summary of the method: as §1

EHF = molecular target: T5, EHF (Homo sapiens, UniProt Q9NZC4 1-300); settings: protein: recombinant; tags: N-terminal GST; dsDNA, one strand shown
T5 sequence: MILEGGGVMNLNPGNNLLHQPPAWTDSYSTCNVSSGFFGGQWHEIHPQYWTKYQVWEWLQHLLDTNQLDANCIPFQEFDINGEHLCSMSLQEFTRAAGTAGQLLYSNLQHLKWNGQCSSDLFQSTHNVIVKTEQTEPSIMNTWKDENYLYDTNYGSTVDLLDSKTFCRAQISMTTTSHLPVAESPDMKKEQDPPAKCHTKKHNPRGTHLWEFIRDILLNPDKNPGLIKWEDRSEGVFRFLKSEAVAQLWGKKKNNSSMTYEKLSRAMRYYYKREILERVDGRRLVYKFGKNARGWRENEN
Summary of the method: as §1

SPI1 = SPI1 (Homo sapiens, UniProt P17947 1-270); settings: protein: recombinant; tags: N-terminal GST; dsDNA, one strand shown
Summary of the method: as §1

SPIB = SPIB (Homo sapiens, UniProt Q01892 1-262); settings: protein: recombinant; tags: N-terminal GST; dsDNA, one strand shown
Chain of SPIB (Q01892 whole entry): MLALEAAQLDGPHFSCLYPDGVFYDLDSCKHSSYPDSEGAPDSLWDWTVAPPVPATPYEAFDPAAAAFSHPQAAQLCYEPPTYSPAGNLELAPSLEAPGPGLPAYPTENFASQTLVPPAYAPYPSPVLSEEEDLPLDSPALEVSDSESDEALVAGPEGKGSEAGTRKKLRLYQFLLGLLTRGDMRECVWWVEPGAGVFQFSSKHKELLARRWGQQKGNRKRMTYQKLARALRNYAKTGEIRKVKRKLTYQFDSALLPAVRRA
Summary of the method: as §1

ELK3 = molecular target: T6, ELK3 (Homo sapiens, UniProt P41970 1-407); settings: protein: recombinant; tags: N-terminal GST; dsDNA, one strand shown
T6 sequence: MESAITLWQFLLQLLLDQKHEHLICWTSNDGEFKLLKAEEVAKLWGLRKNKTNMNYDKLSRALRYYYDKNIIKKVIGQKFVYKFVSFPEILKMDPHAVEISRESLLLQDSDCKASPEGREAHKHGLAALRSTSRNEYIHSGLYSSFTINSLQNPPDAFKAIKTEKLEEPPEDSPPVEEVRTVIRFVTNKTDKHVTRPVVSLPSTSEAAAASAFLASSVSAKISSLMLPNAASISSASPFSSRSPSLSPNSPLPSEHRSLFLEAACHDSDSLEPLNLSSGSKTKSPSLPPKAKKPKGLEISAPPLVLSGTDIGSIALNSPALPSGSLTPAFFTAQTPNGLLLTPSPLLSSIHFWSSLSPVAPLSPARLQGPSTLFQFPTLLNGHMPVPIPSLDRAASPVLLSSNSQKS
Summary of the method: as §1

FEV = molecular target: T7, FEV (Homo sapiens, UniProt Q99581 1-238); settings: protein: recombinant; tags: N-terminal GST; dsDNA, one strand shown
T7 sequence: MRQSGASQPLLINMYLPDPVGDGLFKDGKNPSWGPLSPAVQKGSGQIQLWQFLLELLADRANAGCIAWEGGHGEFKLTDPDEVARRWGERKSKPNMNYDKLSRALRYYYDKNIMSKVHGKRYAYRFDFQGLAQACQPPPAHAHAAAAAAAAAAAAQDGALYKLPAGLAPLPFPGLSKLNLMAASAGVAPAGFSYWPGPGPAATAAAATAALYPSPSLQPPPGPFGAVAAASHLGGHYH
Summary of the method: as §1

ETV5 = ETV5 (Homo sapiens, UniProt P41161 1-510); settings: protein: recombinant; tags: N-terminal GST; dsDNA, one strand shown
Chain of ETV5 (P41161 whole entry): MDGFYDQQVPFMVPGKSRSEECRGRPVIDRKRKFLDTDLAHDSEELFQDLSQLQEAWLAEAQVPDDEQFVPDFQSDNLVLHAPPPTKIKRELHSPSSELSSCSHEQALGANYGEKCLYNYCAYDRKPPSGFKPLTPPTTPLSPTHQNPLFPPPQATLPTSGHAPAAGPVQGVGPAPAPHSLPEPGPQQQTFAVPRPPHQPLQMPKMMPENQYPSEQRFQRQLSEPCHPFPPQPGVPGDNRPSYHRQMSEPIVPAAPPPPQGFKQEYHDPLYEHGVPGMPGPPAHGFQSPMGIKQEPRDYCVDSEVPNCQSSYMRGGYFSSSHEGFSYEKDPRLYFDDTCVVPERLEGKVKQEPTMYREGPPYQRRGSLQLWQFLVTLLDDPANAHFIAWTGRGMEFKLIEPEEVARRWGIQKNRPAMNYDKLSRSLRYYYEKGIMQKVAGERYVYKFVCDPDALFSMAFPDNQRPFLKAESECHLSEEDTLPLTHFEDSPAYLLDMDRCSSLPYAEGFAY
Summary of the method: as §1

HSF1 = HSF1 (Homo sapiens, UniProt Q00613 1-529); settings: protein: recombinant; tags: N-terminal GST; chain copies: 3; dsDNA, one strand shown
Chain of HSF1 (Q00613 whole entry): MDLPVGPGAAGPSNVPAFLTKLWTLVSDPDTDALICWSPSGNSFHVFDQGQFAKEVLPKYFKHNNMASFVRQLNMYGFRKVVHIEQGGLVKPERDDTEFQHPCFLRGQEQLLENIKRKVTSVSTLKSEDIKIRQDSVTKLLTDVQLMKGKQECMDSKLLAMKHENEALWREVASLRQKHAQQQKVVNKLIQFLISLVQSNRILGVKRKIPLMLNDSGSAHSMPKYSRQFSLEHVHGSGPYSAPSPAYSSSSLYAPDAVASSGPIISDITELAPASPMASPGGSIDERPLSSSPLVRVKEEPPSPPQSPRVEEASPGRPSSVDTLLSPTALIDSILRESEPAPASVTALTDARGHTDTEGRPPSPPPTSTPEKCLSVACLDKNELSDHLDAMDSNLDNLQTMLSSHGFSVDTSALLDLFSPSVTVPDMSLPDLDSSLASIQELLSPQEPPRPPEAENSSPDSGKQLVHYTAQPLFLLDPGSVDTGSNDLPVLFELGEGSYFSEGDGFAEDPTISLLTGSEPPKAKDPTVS
Summary of the method: as §1

SPIC = molecular target: T8, SPIC (Homo sapiens, UniProt Q8N5J4 1-248); settings: protein: recombinant; tags: N-terminal GST; dsDNA, one strand shown
T8 sequence: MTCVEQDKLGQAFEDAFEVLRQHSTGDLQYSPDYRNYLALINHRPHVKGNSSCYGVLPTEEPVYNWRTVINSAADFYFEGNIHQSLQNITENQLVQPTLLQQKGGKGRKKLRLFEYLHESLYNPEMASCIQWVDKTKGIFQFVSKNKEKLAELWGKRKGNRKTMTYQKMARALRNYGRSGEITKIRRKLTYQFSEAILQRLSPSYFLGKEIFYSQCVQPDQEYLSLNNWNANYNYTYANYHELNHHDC
Summary of the method: as §1

ELF4 = ELF4 (Homo sapiens, UniProt Q99607 1-663); settings: protein: recombinant; tags: N-terminal GST; dsDNA, one strand shown
Chain of ELF4 (Q99607 whole entry): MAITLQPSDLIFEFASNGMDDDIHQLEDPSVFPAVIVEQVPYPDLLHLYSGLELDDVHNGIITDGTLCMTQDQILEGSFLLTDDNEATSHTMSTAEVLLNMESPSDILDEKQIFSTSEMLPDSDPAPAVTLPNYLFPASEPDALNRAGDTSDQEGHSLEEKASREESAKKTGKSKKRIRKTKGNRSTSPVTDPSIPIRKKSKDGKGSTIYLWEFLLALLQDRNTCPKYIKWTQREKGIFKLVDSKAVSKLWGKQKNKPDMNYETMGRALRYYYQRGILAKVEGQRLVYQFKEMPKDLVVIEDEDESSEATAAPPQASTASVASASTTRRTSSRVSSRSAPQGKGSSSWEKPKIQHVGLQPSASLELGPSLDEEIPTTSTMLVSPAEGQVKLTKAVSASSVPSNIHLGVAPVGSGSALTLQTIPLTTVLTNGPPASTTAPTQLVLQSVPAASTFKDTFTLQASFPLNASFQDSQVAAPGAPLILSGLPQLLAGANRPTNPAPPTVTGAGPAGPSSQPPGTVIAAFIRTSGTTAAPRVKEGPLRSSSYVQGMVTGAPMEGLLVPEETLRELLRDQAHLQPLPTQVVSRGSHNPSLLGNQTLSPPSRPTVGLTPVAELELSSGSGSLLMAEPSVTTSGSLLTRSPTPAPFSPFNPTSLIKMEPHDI
Summary of the method: as §1

ELK4 = molecular target: T9, ELK4 (Homo sapiens, UniProt P28324-2 1-405); settings: protein: recombinant; tags: N-terminal GST; dsDNA, one strand shown
T9 sequence: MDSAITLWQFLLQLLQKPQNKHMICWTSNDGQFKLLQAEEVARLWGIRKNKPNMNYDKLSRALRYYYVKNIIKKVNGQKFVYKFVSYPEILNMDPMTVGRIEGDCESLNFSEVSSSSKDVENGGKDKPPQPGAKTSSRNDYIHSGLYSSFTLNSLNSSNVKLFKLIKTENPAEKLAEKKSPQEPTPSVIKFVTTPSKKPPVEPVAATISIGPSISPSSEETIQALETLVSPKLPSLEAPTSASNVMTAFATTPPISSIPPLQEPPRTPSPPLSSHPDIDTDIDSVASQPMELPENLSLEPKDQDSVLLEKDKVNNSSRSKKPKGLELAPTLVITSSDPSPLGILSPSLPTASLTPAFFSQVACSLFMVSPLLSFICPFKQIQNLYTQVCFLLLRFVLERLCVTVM
Summary of the method: as §1

ETV2 = molecular target: T10, ETV2 (Homo sapiens, UniProt O00321 1-342); settings: protein: recombinant; tags: N-terminal GST; dsDNA, one strand shown
T10 sequence: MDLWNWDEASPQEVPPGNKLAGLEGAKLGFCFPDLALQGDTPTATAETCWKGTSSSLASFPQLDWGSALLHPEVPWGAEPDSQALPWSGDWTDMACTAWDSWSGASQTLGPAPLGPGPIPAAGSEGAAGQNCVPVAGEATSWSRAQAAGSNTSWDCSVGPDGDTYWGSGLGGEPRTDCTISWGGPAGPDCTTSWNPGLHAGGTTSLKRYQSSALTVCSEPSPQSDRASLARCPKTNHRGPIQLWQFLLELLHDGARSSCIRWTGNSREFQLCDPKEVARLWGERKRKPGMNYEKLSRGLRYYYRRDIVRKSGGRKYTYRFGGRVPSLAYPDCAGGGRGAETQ
Summary of the method: as §1

ELF3 = molecular target: T11, ELF3 (Homo sapiens, UniProt P78545 1-371); settings: protein: recombinant; tags: N-terminal GST; dsDNA, one strand shown
T11 sequence: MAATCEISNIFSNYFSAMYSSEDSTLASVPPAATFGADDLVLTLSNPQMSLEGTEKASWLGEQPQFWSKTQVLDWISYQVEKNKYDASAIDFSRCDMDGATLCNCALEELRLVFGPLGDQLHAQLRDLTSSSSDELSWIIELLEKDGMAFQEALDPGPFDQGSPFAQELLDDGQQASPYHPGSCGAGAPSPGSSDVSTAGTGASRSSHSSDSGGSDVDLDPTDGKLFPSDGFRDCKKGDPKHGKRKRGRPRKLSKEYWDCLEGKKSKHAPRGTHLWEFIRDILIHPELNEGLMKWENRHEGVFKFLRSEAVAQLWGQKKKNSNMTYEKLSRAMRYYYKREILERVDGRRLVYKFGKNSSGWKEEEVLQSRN
Summary of the method: as §1

CRX = CRX (Homo sapiens, UniProt O43186 1-299); settings: protein: recombinant; tags: N-terminal GST; dsDNA, one strand shown
Chain of CRX (O43186 whole entry): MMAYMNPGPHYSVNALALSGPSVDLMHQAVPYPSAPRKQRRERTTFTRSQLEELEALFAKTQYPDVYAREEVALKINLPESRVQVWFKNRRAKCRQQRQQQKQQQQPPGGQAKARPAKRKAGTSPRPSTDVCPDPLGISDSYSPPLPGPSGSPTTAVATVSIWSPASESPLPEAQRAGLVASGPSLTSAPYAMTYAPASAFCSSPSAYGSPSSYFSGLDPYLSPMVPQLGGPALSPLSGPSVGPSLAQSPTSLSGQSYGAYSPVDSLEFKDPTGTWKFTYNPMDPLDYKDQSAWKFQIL
Summary of the method: as §1

ETV1 = ETV1 (Homo sapiens, UniProt P50549 1-477); settings: protein: recombinant; tags: N-terminal GST; dsDNA, one strand shown
Chain of ETV1 (P50549 whole entry): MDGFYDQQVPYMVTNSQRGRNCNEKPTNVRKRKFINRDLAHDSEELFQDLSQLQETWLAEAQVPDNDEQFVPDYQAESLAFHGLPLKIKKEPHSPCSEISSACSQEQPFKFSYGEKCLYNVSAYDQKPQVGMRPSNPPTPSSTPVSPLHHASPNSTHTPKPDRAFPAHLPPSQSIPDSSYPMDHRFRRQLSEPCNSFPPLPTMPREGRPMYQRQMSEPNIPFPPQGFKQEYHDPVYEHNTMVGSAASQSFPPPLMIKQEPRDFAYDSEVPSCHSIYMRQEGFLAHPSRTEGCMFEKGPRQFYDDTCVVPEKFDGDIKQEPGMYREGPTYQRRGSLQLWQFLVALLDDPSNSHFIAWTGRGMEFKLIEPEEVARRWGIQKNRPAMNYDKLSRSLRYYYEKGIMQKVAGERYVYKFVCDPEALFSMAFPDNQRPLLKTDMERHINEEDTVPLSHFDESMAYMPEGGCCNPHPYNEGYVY
Summary of the method: as §1

## CTCCTA
FLI1
  binding signal: 1.47 fold enrichment (6-mer frequency, TF over GST control)
ELK1
  binding signal: 1.19 fold enrichment (6-mer frequency, TF over GST control)
GABPA
  binding signal: 1.38 fold enrichment (6-mer frequency, TF over GST control)
ERG
  binding signal: 1.22 fold enrichment (6-mer frequency, TF over GST control)
ELF1
  binding signal: 1.24 fold enrichment (6-mer frequency, TF over GST control)
EHF
  binding signal: 1.25 fold enrichment (6-mer frequency, TF over GST control)
SPI1
  binding signal: 1.46 fold enrichment (6-mer frequency, TF over GST control)
SPIB
  binding signal: 1.4 fold enrichment (6-mer frequency, TF over GST control)
ELK3
  binding signal: 1.24 fold enrichment (6-mer frequency, TF over GST control)
FEV
  binding signal: 1.32 fold enrichment (6-mer frequency, TF over GST control)
ETV5
  binding signal: 1.28 fold enrichment (6-mer frequency, TF over GST control)
HSF1
  binding signal: 1.39 fold enrichment (6-mer frequency, TF over GST control)
SPIC
  binding signal: 1.49 fold enrichment (6-mer frequency, TF over GST control)
ELF4
  binding signal: 1.44 fold enrichment (6-mer frequency, TF over GST control)
ELK4
  binding signal: 1.46 fold enrichment (6-mer frequency, TF over GST control)
ETV2
  binding signal: 1.24 fold enrichment (6-mer frequency, TF over GST control)
ELF3
  binding signal: 1.31 fold enrichment (6-mer frequency, TF over GST control)
CRX
  binding signal: 1.49 fold enrichment (6-mer frequency, TF over GST control)
ETV1
  binding signal: 1.29 fold enrichment (6-mer frequency, TF over GST control)

— PMC7862700, “An all-to-all approach to the identification of sequence-specific readers for epigenetic DNA modifications on cytosine”
